Test results published in PubChem BioAssay (NCI).
About 79,000 compounds went through this panel and 15% of them were active in at least one assay; those are over-represented in the sample as a whole. Calls of active or inactive are those of the source. Cut-off read from the data, not from the text of the source: active = growth inhibition above about 70%; inactive = the rest.

Assays:
[1] = NCI Yeast Anticancer Drug Screen. Data for the rad50 strain (AID 155);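 note: 0% = growth of vehicle-only cultures of the same strain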; conditions: S. cerevisiae rad50 strain growth inhibition, stronger effect = higher value
Summary of the method: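 Yeast carrying a defined DNA repair defect were exposed to test compounds, and growth was compared with vehicle-treated controls to give percent inhibition.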

[2] = NCI Yeast Anticancer Drug Screen. Data for the mec2-1 strain (AID 157); conditions: S. cerevisiae mec2-1 strain, stronger effect = higher value
Summary of the method: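 Readout is yeast growth inhibition, normalised to vehicle-treated controls, in the mec2-1 strain exposed to compound.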

[3] = NCI Yeast Anticancer Drug Screen. Data for the sgs1 mgt1 strain (AID 161);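 note: 0% = growth of cultures given vehicle only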; conditions: S. cerevisiae sgs1 mgt1 strain, stronger effect = higher value
Summary of the method: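 Compounds are added to genetically altered yeast, and growth is compared with cultures given vehicle alone to give percent inhibition.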

[4] = NCI Yeast Anticancer Drug Screen. Data for the cln2 rad14 strain (AID 165);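 note: 0% = growth equal to vehicle treated cultures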; conditions: S. cerevisiae cln2 rad14 strain, stronger effect = higher value
Summary of the method: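 Relative to vehicle controls, growth inhibition of compound-treated cln2 rad14 yeast was recorded.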

[5] = NCI Yeast Anticancer Drug Screen. Data for the bub3 strain (AID 167); conditions: S. cerevisiae bub3 mutant strain, stronger effect = higher value
Summary of the method: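 Compounds were applied to a genetically altered yeast strain carrying a cell-cycle control defect. Growth inhibition was scored against vehicle-treated controls.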

[6] = NCI Yeast Anticancer Drug Screen. Data for the mlh1 rad18 strain (AID 175); conditions: S. cerevisiae mlh1 rad18 strain growth inhibition, stronger effect = higher value
Summary of the method: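 Test agents were incubated with a yeast strain of defined genotype (DNA damage repair defect). Inhibition of growth was derived by comparison with vehicle-exposed cultures.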

[7] = at 5.0 µM (retest, dose inferred, filed as 0.5)
[8] = at 50.0 µM (retest, dose inferred, filed as 5.0)

Measured: growth inhibition

Cc1cc2c(=O)[nH]c(N)nc2nc1C
inactive: [1]; [7] -7% | [1]; [8] 11% | [1]; at 50.0 µM -9.45% | [2]; [7] 1% | [2]; [8] -15% | [2]; at 50.0 µM -17.5% | [3]; [7] -13% | [3]; [8] -13% | [3]; at 50.0 µM -25% | [4]; [7] -2% | [4]; [8] -5% | [4]; at 50.0 µM 15.1% | [5]; [7] -5% | [5]; [8] 3% | [5]; at 50.0 µM -8.85% | [6]; [7] -21% | [6]; [8] -2% | [6]; at 50.0 µM -21.5%

CCCCCCCCCCCC(=O)C(=O)c1ccc(O)cc1O
active: [1]; [8] 88% | [1]; at 50.0 µM 93.8% | [2]; [7] 87% | [2]; [8] 93% | [2]; at 50.0 µM 97.3% | [3]; [7] 91% | [3]; [8] 92% | [3]; at 50.0 µM 96.4% | [4]; [8] 84% | [4]; at 50.0 µM 95.5% | [5]; [8] 90% | [5]; at 50.0 µM 95.8% | [6]; [7] 87% | [6]; [8] 92% | [6]; at 50.0 µM 96.7%
inactive: [1]; [7] 52% | [4]; [7] 25% | [5]; [7] 45%

O=C(Cc1ccccc1)NNc1nc(NNC(=O)c2ccncc2)nc(Nc2ccccc2)n1
inactive: [1]; [7] 11% | [1]; [8] 18% | [1]; at 50.0 µM 26% | [2]; [7] -9% | [2]; [8] 11% | [2]; at 50.0 µM 10.4% | [3]; [7] 12% | [3]; [8] 11% | [3]; at 50.0 µM 33.3% | [4]; [7] -10% | [4]; [8] 21% | [4]; at 50.0 µM -2.6% | [5]; [7] -10% | [5]; [8] 19% | [5]; at 50.0 µM 36.6% | [6]; [7] 13% | [6]; [8] 25% | [6]; at 50.0 µM 51.1%

Cc1ccc(Cc2n[nH]c(=O)n2N2C(=O)c3ccccc3C2=O)cc1
inactive: [1]; [7] 18% | [1]; [8] 16% | [1]; at 50.0 µM -24.8% | [2]; [7] 9% | [2]; [8] 14% | [2]; at 50.0 µM -37.2% | [3]; [7] 9% | [3]; [8] 9% | [3]; at 50.0 µM -33.4% | [4]; [7] 9% | [4]; [8] 17% | [4]; at 50.0 µM -5.1% | [5]; [7] 18% | [5]; [8] 13% | [5]; at 50.0 µM -25.1% | [6]; [7] 13% | [6]; [8] 12% | [6]; at 50.0 µM -38.2%

c1cc2c(cc1CCCCCCCCCCc1ccc3c(c1)CCC3)CCC2
inactive: [1]; [7] -4% | [1]; [8] -5% | [1]; at 50.0 µM 2.75% | [2]; [7] -13% | [2]; [8] -8% | [2]; at 50.0 µM 3.85% | [3]; [7] 9% | [3]; [8] 2% | [3]; at 50.0 µM 3.3% | [4]; [7] -4% | [4]; [8] 0% | [5]; [7] -6% | [5]; [8] -2% | [5]; at 50.0 µM 2.95% | [6]; [7] -2% | [6]; [8] -38% | [6]; at 50.0 µM 10.6%
active: [4]; at 50.0 µM 79.8%

Clc1ccccc1/C=C/c1ccnc2ccccc12
active: [1]; [8] 99% | [1]; at 50.0 µM 97.7% | [2]; [8] 99% | [2]; at 50.0 µM 97.8% | [3]; [8] 99% | [3]; at 50.0 µM 97.9% | [4]; [8] 98% | [4]; at 50.0 µM 96.8% | [5]; [8] 99% | [5]; at 50.0 µM 97.9% | [6]; [8] 99% | [6]; at 50.0 µM 98.2%
inactive: [1]; [7] 1% | [2]; [7] 17% | [3]; [7] 14% | [4]; [7] -19% | [5]; [7] -3% | [6]; [7] -5%

CC(CO)(CO)Cc1ccccc1
active: [1]; at 50.0 µM 96.5% | [2]; at 50.0 µM 97.9% | [3]; at 50.0 µM 80.5% | [4]; at 50.0 µM 92.3% | [5]; at 50.0 µM 94% | [6]; at 50.0 µM 93.2%
inactive: [1]; [7] 1% | [1]; [8] -6% | [2]; [7] -2% | [2]; [8] 6% | [3]; [7] 0% | [3]; [8] -5% | [4]; [7] -3% | [4]; [8] -4% | [5]; [7] -1% | [5]; [8] 1% | [6]; [7] 2% | [6]; [8] -3%

CCOc1c(N=Nc2ccccc2OC)c(-c2ccccc2)nn1C(N)=S
active: [3]; at 50.0 µM 76.1%
inactive: [1]; [7] 10% | [1]; [8] 38% | [1]; at 50.0 µM 67% | [2]; [7] 1% | [2]; [8] 35% | [2]; at 50.0 µM 63% | [3]; [7] 26% | [3]; [8] 61% | [4]; [7] -8% | [4]; [8] 20% | [4]; at 50.0 µM 44% | [5]; [7] -1% | [5]; [8] 29% | [5]; at 50.0 µM 26.8% | [6]; [7] 2% | [6]; [8] 39% | [6]; at 50.0 µM 53.4%

COc1ccc2cc3c4cc(OC)c(OC)cc4ccn3c2c1
inactive: [1]; [7] 3% | [1]; [8] 65% | [1]; at 50.0 µM 33.1% | [2]; [7] -1% | [2]; [8] 58% | [2]; at 50.0 µM 15.3% | [3]; [7] 16% | [3]; at 50.0 µM 62.4% | [4]; [7] 5% | [5]; [7] -1% | [5]; at 50.0 µM 24.2% | [6]; [7] 12%
active: [3]; [8] 81% | [4]; [8] 71% | [4]; at 50.0 µM 80% | [5]; [8] 84% | [6]; [8] 88% | [6]; at 50.0 µM 91.5%

Cc1c(O)c(Br)c(C)c(O)c1Br (tested in a mixture with another compound)
inactive: [1]; [7] 0% | [2]; [7] 21% | [2]; [8] 69% | [2]; at 50.0 µM 49.8% | [3]; [7] -2% | [4]; [7] -2% | [4]; [8] 47% | [4]; at 50.0 µM 1.05% | [5]; [7] 1% | [5]; at 50.0 µM 61.6% | [6]; [7] 8% | [6]; at 50.0 µM 62.1%
active: [1]; [8] 85% | [1]; at 50.0 µM 75.8% | [3]; [8] 90% | [3]; at 50.0 µM 80.6% | [5]; [8] 77% | [6]; [8] 86%
